Measured values published in PubChem BioAssay (NCATS).
Where “and” joins values, the source holds several entries; their conditions need not be identical. Equal entries are not always repeated. Records with an inconclusive call do not appear. Calls of active or inactive are those of the source. Unless noted, the call rests on the fitted dose curve; in most records, active means well fitted curve in the direction sought with a large enough effect; inconclusive means small, poorly fitted or top-dose-only effect, or another doubt; inactive means no such curve, though single readings can be large; an effect the other way counts as inactive or inconclusive.

What was measured:
[1] = Validation of Assay for Modulators of Lamin A Splicing (AID 1459; active means well fitted curve in the direction sought with a large enough effect in the signal ratio; the % refers to the signal ratio;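 further: cells exposed to compound for two days before reading; 0% is about no effect; ratio rise marks activators and ratio drop marks inhibitors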)
Summary of the method: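 S3 HeLa cells stably expressing a lamin A-EGFP splicing minigene and DsRed2 were seeded at 600 cells/well in Opti-MEM with 2% FBS, pin-dosed, and incubated 48 hrs at 37 °C, 5% CO2. Laser-scanning cytometry (488 nm) gave GFP/RFP total intensity ratio.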

[2] = qHTS Assay for Lipid Storage Modulators (AID 1519; calls by dose curve; on activity change, negative = inhibition: on the % scale 0 is the no-effect control and ±100 the full control effect); settings: Drosophila S3 cells, BODIPY lipid droplet/cell ratio, laser cytometry, cells loaded with oleic acid; for activity change, negative = inhibition: at 57.5 µM (top of the series)
Summary of the method: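 Cells seeded at 5,000 per well were treated with compounds over a concentration series and loaded with oleic acid (400 uM, as added). Lipid droplet fluorescence (488 nm excitation, 500-530 nm channel) was read by laser-scanning cytometry and normalized to 20 uM Triacsin C.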

[3] = target: DNA repair nuclease/redox regulator APEX1 (Homo sapiens) (UniProt P27695); test: qHTS Validation Assay for Inhibitors of the Human Apurinic/apyrimidinic Endonuclease 1 (APE1) (AID 1705;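 further: TAMRA fluorescence gain over two minutes as APE1 cuts a quenched THF abasic duplex; on the % scale 0 is the no-effect control and ±100 the full control effect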)
Chain of DNA repair nuclease/redox regulator APEX1 (Homo sapiens) (P27695 whole entry, looked up): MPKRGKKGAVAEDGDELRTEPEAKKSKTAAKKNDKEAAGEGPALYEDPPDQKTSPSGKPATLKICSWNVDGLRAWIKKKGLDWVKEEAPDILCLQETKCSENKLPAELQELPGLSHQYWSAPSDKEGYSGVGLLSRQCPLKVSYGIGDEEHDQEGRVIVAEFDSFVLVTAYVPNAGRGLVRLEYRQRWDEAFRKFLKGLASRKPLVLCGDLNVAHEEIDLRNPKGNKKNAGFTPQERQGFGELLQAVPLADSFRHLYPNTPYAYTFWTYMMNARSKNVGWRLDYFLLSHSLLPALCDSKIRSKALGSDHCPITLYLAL
Summary of the method: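 Human APE1 was preincubated with compound for 15 min at room temperature, then 50 nM (final) THF-abasic double-stranded DNA substrate bearing 5'-TAMRA and 3'-BHQ-2 was added. Incision-driven fluorescence rise (ex 525/em 598 nm) was read kinetically.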

[4] = Counterscreen for APE1 Inhibitors: Fluorescent Dye Displacement Validation Assay (AID 1707);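 further: plate controls were ThO with dsDNA and no compound for no effect and ThO without dsDNA for full effect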
Summary of the method: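 Thiazole Orange (250 nM) bound to 50 nM TAMRA-labelled dsDNA with tetrahydrofuran abasic site; displacement by DNA-binding compounds lowers fluorescence. Buffer 50 mM Tris-HCl pH 7.5, 50 mM NaCl, 2 mM MgCl2, 0.01% Tween-20; endpoint read at 480/540 nm.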

[5] = target: Endonuclease 4 (Escherichia coli (strain K12)) (UniProt P0A6C1); test: Counterscreen for APE1 Inhibitors: qHTS Validation Assay for Inhibitors of Endonuclease IV (AID 1708); further: on the % scale 0 is the no-effect control and ±100 the full control effect
Summary of the method: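 Cleavage of a quenched abasic-site DNA duplex (50 nM, 5'-TAMRA, 3'-BHQ-2) by 2 nM enzyme is followed as fluorescence increase. Compounds are preincubated with enzyme 15 min at room temperature before substrate addition.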

[6] = qHTS for differential inhibitors of proliferation of Plasmodium falciparum line 3D7 (AID 1876); further: potency means the concentration at half of the fitted maximal effect
[7] = qHTS for differential inhibitors of proliferation of Plasmodium falciparum line Dd2 (AID 1882); settings: Potency: Plasmodium falciparum Dd2 proliferation inhibition; further: nearly all actives have a fitted effect of over 65% in size; further: potency means the concentration at half of the fitted maximal effect;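 on activity change, negative = inhibition: compound exposure of 72 h on infected erythrocytes; plate controls were DMSO vehicle for no effect and 0.29 µM artemisinin for full effect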
Summary of the method: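 SYBR Green I DNA fluorescence read-out, ex 485/em 535 nm. Signals were normalized to 0.29 uM artemisinin and DMSO wells, then corrected using vehicle-only plates flanking each stack. Parasite growth ran 72 h in erythrocytes before lysis.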

[8] = target: Ferritin light chain (Equus caballus) (UniProt P02791); test: qHTS Validation Assay for Identification of Novel General Anesthetics (AID 2323); further: on the % scale 0 is the no-effect control and ±100 the full control effect
Chain of Ferritin light chain (Equus caballus) (P02791 2-175 limits assumed): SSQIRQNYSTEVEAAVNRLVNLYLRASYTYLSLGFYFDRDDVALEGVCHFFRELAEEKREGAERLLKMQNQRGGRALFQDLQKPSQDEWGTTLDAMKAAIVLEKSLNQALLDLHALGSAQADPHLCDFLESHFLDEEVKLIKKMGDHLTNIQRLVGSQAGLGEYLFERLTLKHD
Summary of the method: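 Competitive displacement of profluorescent 1-aminoanthracene (1-AMA, 50% saturated solution in PBS) from 10 uM horse-spleen apoferritin. Compounds incubated 10 min at room temperature; fluorescence read at 380 nm excitation/535 nm emission, normalized to free 1-AMA and complex, fitted with four-parameter Hill equation.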

[9] = target: ATP-dependent DNA helicase Q1 (Homo sapiens) (UniProt P46063); test: qHTS Validation Assay for Inhibitors of RecQ-Like Dna Helicase 1 (RECQ1) (AID 2353);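 further: plate controls were DMSO vehicle for no effect and enzyme-free control for full effect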
Summary of the method: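 50 nM RECQ1T1 preincubated 15 min with compound in Tris pH 8.0 buffer with MgCl2, DTT, Tween-20 and 2.5 ug/ml poly(dI-dC); started with 200 nM TAMRA/BHQ-2 forked duplex and 2 mM ATP. Unwinding read as fluorescence (525/598 nm), two reads 2 h apart.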

[10] = Validation screen for small molecules that induce DNA re-replication in MCF 10A normal breast cells (AID 463097); further: 0% is about no effect; nearly all actives have a fitted effect of over 60% in size
Summary of the method: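 Readout: Hoechst nuclear fluorescence intensity, 405 ex / 500-530 em, by scanning plate imager; re-replication scored as increase in nuclei with elevated DNA content. Cells exposed to compound 48 hr, 37 C, 5% CO2 beforehand.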

[11] = Quantitative high throughput screen for delayed death inhibitors of the malarial parasite plastid, 96 hour incubation (AID 488745); further: nearly all actives have a fitted effect of over 70% in size; further: potency means the concentration at half of the fitted maximal effect
Summary of the method: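 P. falciparum carrying an integrated firefly luciferase reporter, grown in erythrocytes (2% hematocrit, 0.1% parasitemia final) in RPMI 1640/0.5% Albumax, was exposed to compound for 96 h (two generations) at 37 C, 5% CO2. Luminescence decrease indicated growth inhibition.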

[12] = Quantitative high throughput screen for delayed death inhibitors of the malarial parasite plastid, 48 hour incubation (AID 488752); further: nearly all actives have a fitted effect of over 65% in size; further: potency means the concentration at half of the fitted maximal effect
Summary of the method: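 Erythrocytes infected with P. falciparum carrying an integrated firefly luciferase reporter (2% hematocrit, 0.1% parasitemia final) were exposed to compounds in RPMI 1640/0.5% Albumax for 48 h at 37 C, 5% CO2. Growth inhibition was scored as reduced luminescence.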

[13] = target: M-phase phosphoprotein 8 (Homo sapiens) (UniProt Q99549); test: qHTS Validation Assay for Inhibitors for MPP8 Chromodomain Interactions with Methylated Histone Tails (AID 488949); further: nearly all actives have a fitted effect of over 55% in size; further: potency means the concentration at half of the fitted maximal effect
Chain of M-phase phosphoprotein 8 (Homo sapiens) (Q99549 whole entry, looked up): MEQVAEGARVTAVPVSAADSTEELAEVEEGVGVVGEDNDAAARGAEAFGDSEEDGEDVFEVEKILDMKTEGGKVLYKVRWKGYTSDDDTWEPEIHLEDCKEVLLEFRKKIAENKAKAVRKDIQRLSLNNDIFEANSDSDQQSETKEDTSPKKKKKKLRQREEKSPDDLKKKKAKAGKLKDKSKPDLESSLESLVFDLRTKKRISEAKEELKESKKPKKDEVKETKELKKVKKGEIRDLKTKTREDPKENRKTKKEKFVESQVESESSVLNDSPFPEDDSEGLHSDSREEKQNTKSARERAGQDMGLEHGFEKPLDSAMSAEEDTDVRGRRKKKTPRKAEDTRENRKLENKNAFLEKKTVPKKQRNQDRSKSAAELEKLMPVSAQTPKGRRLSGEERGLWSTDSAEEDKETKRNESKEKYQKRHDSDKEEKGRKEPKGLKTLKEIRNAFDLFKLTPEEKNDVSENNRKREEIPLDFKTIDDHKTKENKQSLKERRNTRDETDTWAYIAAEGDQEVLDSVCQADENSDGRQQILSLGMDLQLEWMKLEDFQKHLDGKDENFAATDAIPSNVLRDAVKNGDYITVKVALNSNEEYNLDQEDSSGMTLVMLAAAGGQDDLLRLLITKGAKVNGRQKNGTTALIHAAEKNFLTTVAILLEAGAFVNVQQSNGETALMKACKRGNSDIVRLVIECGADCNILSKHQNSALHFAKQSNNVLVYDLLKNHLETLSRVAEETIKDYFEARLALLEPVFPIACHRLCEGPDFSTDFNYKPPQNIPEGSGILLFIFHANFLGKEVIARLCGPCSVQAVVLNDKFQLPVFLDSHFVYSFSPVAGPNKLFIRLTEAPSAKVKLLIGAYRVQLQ
Summary of the method: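 MPP8 (50 nM) was preincubated with biotinylated H3(1-18)K9me3 peptide (50 nM) in PBS pH 7.4, 0.01% Tween-20 for 30 min at room temperature, then with compounds for 30 min; binding was detected by AlphaScreen.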

[14] = target: Transient receptor potential cation channel subfamily V member 1 (Homo sapiens) (UniProt Q8NER1); test: HTS Assay for Compounds that Act as Enhancers of the Vanilloid Receptor 1 (AID 488979); further: 0% is about no effect
Chain of Transient receptor potential cation channel subfamily V member 1 (Homo sapiens) (Q8NER1 whole entry, looked up): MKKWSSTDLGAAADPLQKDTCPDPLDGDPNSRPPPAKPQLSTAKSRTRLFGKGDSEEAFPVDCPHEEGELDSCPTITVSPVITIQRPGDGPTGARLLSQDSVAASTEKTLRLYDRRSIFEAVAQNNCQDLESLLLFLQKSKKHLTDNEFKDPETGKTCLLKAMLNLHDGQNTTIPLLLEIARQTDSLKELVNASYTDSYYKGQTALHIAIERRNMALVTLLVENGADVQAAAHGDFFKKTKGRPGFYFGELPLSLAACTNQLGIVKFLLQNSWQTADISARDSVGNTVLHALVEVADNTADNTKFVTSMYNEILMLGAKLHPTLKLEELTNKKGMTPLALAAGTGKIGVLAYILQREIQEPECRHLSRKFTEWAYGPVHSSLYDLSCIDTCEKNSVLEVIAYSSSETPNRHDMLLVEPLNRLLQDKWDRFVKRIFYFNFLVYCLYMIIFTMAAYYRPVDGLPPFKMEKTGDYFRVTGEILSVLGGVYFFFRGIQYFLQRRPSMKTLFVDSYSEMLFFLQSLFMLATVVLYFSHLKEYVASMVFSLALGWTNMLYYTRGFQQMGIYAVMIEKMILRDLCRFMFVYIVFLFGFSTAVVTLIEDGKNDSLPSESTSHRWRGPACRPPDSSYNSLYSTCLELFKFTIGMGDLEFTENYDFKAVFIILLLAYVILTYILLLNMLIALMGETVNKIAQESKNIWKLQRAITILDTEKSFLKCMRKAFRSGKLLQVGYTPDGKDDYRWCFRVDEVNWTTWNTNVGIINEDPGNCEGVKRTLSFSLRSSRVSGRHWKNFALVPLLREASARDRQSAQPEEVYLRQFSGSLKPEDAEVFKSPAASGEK
Summary of the method: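 TRPV1 cells loaded with Fluo-8 calcium dye; compound added and Ca2+ signal (ex 480/em 520 nm) followed 3 min, then capsaicin at EC20 added and read 2 more min to detect enhancement.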

[15] = target: Thyrotropin receptor (Homo sapiens) (UniProt P16473); test: qHTS Assay for Antagonists of the Thyroid Stimulating Hormone Receptor (AID 488980); further: 0% is about no effect
Chain of Thyrotropin receptor (Homo sapiens) (P16473 whole entry, looked up): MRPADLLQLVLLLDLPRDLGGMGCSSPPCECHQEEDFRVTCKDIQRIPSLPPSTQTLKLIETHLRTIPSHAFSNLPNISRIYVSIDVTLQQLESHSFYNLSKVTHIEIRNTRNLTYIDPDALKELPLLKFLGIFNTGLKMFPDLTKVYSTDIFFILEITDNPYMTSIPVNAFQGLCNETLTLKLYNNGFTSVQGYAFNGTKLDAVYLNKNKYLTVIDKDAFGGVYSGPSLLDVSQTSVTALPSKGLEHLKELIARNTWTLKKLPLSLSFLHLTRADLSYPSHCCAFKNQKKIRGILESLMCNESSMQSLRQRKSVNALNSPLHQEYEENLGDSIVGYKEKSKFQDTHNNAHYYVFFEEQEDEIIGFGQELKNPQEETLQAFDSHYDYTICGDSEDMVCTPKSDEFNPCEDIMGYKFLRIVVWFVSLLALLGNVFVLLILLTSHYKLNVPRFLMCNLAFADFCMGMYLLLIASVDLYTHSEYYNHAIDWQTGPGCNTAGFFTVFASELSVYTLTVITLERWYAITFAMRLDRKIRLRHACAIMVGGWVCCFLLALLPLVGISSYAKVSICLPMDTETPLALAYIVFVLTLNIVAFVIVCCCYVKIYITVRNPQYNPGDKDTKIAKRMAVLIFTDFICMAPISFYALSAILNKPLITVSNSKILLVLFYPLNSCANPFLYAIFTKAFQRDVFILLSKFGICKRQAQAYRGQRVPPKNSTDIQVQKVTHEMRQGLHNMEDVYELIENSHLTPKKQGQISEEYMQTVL
Summary of the method: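 HEK293 cells transfected with human TSHR, suspended in HEPES-buffered HBSS with 70 uM RO 20-1724, were treated with compounds plus TSH at EC80 (4 nM final). cAMP was measured by competitive HTRF (cryptate anti-cAMP antibody, cAMP-d2 acceptor).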

[16] = target: Thyrotropin-releasing hormone receptor (Homo sapiens) (UniProt P34981); test: qHTS for Small Molecule Agonists and Allosteric Enhancers of Human TRH Receptor: Validation Screen for Agonists (AID 493127;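 active means calcium activation more than 3 SD above the typical response in the agonist read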;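 further: intracellular calcium rise by fluo-8 fluorescence before TRH EC20 addition; 0% is about no effect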); settings: TRH receptor agonist cell assay; at 2 µM; stronger effect = higher value
Chain of Thyrotropin-releasing hormone receptor (Homo sapiens) (P34981 whole entry, looked up): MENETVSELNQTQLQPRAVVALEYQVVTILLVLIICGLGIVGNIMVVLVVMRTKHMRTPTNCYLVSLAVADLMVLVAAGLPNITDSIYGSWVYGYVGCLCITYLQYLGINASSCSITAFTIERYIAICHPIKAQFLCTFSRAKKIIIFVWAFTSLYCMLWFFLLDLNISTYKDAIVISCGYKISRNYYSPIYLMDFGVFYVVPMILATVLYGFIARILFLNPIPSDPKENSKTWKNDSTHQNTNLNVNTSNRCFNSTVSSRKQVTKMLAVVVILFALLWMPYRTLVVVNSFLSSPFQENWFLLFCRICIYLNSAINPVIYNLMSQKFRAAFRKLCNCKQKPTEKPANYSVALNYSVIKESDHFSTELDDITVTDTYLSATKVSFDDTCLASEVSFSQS
Summary of the method: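 TRHR-expressing cells were plated overnight in serum-containing medium, then loaded with fluo-8 calcium dye at room temperature for 30 min–1.5 h. After a 10 s baseline, compound was pin-transferred and calcium fluorescence (ex 480/em 530) read kinetically for agonist response.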

[17] = target: Galactokinase (Homo sapiens) (UniProt P51570); test: qHTS Validation Assay for Inhibitors of Human Galactokinase (GALK) (AID 493189); further: 0% is about no effect
Chain of Galactokinase (Homo sapiens) (P51570 whole entry, looked up): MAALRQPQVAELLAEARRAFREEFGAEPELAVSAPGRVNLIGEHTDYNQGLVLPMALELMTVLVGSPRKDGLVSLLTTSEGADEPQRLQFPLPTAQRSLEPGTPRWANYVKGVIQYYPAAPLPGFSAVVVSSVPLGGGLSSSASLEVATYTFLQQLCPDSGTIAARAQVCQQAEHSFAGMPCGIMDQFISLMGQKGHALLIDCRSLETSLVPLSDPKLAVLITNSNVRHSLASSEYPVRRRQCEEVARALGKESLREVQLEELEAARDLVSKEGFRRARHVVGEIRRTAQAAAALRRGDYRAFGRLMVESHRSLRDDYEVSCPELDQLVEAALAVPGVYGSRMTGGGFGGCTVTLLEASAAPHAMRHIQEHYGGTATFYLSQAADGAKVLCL
Summary of the method: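 GALK (5 nM) with 35 uM ATP and 100 uM galactose in HEPES pH8.0, MgCl2, NaCl, DTT, BSA; 1 h at room temperature. Residual ATP read by Kinase-Glo Plus luminescence after 10 min.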

[18] = target: Voltage-gated inwardly rectifying potassium channel KCNH2 (Homo sapiens) (UniProt Q12809); test: qHTS Assay for Small Molecule Inhibitors of the Human hERG Channel Activity (AID 588834);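 further: lower thallium flux fluorescence means stronger hERG block; nearly all actives have a fitted effect of over 50% in size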; further: potency means the concentration at half of the fitted maximal effect
Chain of Voltage-gated inwardly rectifying potassium channel KCNH2 (Homo sapiens) (Q12809 whole entry, looked up): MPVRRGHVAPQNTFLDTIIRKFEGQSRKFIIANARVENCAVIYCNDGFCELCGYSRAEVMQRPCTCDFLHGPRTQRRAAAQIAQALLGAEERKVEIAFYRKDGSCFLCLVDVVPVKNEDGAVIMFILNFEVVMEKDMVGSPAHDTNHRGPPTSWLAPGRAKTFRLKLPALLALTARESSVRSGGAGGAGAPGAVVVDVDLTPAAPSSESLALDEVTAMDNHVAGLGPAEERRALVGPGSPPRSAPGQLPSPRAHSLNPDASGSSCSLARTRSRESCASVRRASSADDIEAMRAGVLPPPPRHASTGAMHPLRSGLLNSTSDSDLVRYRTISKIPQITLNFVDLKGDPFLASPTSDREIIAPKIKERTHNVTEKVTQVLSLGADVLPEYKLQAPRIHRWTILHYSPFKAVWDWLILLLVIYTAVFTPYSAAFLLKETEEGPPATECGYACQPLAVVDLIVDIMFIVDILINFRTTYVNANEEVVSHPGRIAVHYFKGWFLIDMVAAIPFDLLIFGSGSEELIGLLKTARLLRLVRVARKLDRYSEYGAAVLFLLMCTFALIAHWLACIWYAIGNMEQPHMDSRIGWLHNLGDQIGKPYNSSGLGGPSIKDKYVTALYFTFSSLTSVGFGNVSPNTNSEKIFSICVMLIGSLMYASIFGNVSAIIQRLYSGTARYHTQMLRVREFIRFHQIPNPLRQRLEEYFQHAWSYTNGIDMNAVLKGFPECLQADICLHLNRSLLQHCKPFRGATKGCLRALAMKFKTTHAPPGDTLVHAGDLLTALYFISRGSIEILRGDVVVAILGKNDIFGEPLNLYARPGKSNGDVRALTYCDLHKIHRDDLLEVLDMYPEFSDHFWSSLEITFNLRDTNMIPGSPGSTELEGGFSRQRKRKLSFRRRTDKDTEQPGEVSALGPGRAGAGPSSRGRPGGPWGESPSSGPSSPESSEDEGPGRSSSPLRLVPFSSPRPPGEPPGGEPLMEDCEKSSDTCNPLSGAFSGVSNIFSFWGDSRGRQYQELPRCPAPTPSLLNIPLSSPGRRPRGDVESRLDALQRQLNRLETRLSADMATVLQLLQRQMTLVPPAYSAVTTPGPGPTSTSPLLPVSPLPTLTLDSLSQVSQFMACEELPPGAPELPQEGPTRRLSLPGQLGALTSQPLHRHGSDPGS
Summary of the method: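 U2OS cells transduced with hERG via BacMam (MOI ~100), plated 2000/well, loaded with FluxOR thallium dye, compound ~10 min, then stimulation buffer; fluorescence decrease read kinetically; AC50 from Hill fits.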

[19] = qHTS drug screen for cell cycle checkpoint inhibitors in PARPi-resistant BRCA-mutant ovarian cancer cell lines. (AID 1963452; calls by dose curve); settings: PEO1/OlaR viability, CellTiter-Glo luminescence, 96 h, stronger effect = lower value
Summary of the method: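 PEO1, PEO4 and PEO1/OlaR ovarian cancer cells, 600 per well, exposed 96 h at 37C to a dilution series. Viability read by CellTiter-Glo luminescence, normalized to DMSO and empty wells; activity summarized as Z-AUC.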

[20] = qHTS assay to identify inhibitors of the type 1 interferon - major histocompatibility complex class I in skeletal muscle: Counter screen cell viability and HiBit confirmation (AID 1347412); settings: iHSKM muscle cells + IFN-b, HiBiT or CellTiter-Glo, 24 h; HiBiT; at 45.9 µM (top of the series); further: on the % scale 0 is the no-effect control and ±100 the full control effect; nearly all actives have a fitted effect of over 60% in size
Summary of the method: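 HLA-B*08:01–HiBiT knock-in immortalized human myoblasts (C25cl48) stimulated with 4.0 ng/ml human IFN-beta and dosed with compound in a 12-point 1:3 titration (top final 46 uM). After 24 hrs at 37 C, HiBiT lytic luminescence or CellTiter Glo ATP read out.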

[21] = measured here: cell count channel max response
[22] = measured here: lipid channel max response

O=C(Cc1ccc(Cl)c(Cl)c1)OCCN1CCCC1
-1.75%: max response [2, 21]
-0.355%: max response [2, 22]
inactive: outcome [1] | activity change, negative = inhibition [2] 1.23% | Potency [3] | Potency [4] | outcome [5] | Potency [6] | Potency [7] | outcome [8] | Potency [9] | outcome [10] | Potency [11] | Potency [12] | Potency [13] | outcome [14] | outcome [15] | activation [16] 1.06% | outcome [17] | Potency [18]

OC[C@H]1O[C@@H](n2cnc3c(NCCc4ccccc4)ncnc32)[C@H](O)[C@H]1O
-25.2%: max response [2, 21]
-26.1%: max response [2, 22]
inactive: outcome [1] | activity change, negative = inhibition [2] -0.874% | Potency [3] | Potency [4] | outcome [5] | Potency [6] | Potency [7] | outcome [8] | Potency [9] | outcome [10] | Potency [11] | Potency [12] | Potency [13] | outcome [14] | outcome [15] | activation [16] -0.5% | outcome [17] | Potency [18]

C[C@@H](Oc1cc(C(=O)Nc2ccc(C(=O)N3CCN(C)CC3)cc2)nnc1N)c1c(Cl)ccc(F)c1Cl
-1.08: Z-AUC ([19]; measured here: PEO1 parental Z-AUC)
-1.2: Z-AUC ([19]; measured here: PEO4 Z-AUC)
inactive: Z-AUC [19] -0.576 | activity change, negative = inhibition [20] -32.5%

COc1cc2c(cc1OC)C(c1ccccc1)CN(C)CC2 (centres undefined)
inactive: outcome [1] | Potency [3] | Potency [4] | outcome [5] | outcome [8] | Potency [9] | outcome [10] | Potency [11] | Potency [12] | Potency [13] | outcome [14] | outcome [15] | activation [16] 1.81% | outcome [17]
active: Potency [6] 14.1 µM

CC(O)[C@@H](O)[C@H]1CNc2nc(N)[nH]c(=O)c2N1 (some centres undefined)
inactive: outcome [1] | Potency [3] | Potency [4] | Potency [6] | Potency [7] | Potency [9] | outcome [10] | Potency [11] | Potency [12] | Potency [13] | outcome [14] | outcome [15] | activation [16] 0.0625% | outcome [17]

CN1C2CCC1CC(NC(=O)c1nn(C)c3ccccc13)C2 (centres undefined)
inactive: outcome [1] | Potency [3] | Potency [4] | outcome [5] | Potency [6] | Potency [7] | Potency [9] | outcome [10] | Potency [12] | Potency [13] | outcome [14] | outcome [15] | activation [16] 0.75% | outcome [17] | Potency [18]

CC(C)(C)[C@]1(O)CCN2CC3c4ccccc4CCc4cccc(c43)[C@@H]2C1 (some centres undefined)
inactive: outcome [1] | Potency [3] | Potency [4] | Potency [9] | Potency [13] | outcome [15] | outcome [17]
active: Potency [6] 6.31 µM and 3.55 µM | Potency [7] 7.08 µM and 14.1 µM | Potency [18] 2 µM

CSc1nc(N)c2ncn([C@@H]3O[C@H](COP(=O)(O)OP(=O)(O)O)[C@H](O)[C@H]3O)c2n1
inactive: outcome [1] | Potency [3] | Potency [4] | Potency [6] | Potency [7] | outcome [8] | Potency [9] | outcome [10] | Potency [11] | Potency [12] | Potency [13] | outcome [14] | outcome [15] | activation [16] 17.3% | outcome [17] | Potency [18]

CC(C)CN(C)c1nc(N)c(C(=O)N=C(N)N)nc1Cl
active: Potency [6] 3.98 µM | Potency [11] 8.28 µM | Potency [12] 10.4 µM | Potency [13] 44.7 µM | Potency [18] 2 µM
inactive: outcome [1] | Potency [3] | Potency [4] | Potency [9] | outcome [15] | activation [16] 0.812% | outcome [17]

O=[N+]([O-])c1ccc(CSc2ncnc3c2ncn3[C@@H]2O[C@H](CO)[C@H](O)[C@H]2O)cc1
inactive: outcome [1] | Potency [3] | Potency [4] | outcome [5] | Potency [9] | outcome [10] | Potency [11] | Potency [12] | Potency [13] | outcome [14] | outcome [15] | activation [16] 0.688% | outcome [17]
